The results in this text go back to ChEMBL document CHEMBL3988442, “University of Dundee, Small-Polar-MMV Screening Library” (2021).

Screen size: about 48,000 compounds; about 13,000 (27%) showed an effect of 50% or more. The list shows a part of the results.

For the assay, the system named is Wolbachia pipientis. Briefly: Anti-Wolbachia Cell-Based Screen. It counts as functional. The arrangement: scale not given: in the data most compounds retested in dose-response had high values. The following applies: 5 µM.
In the case of `Cn1c(NCCN2CCCCCC2)c(C#N)c(=O)n(C)c1=O`, the “Percent Effect” value is recorded as 6.229%. For the compound `O=C(O)c1cc(S(=O)(=O)N2CCOc3ccccc32)ccc1F`, the “Percent Effect” value is reported as 8.076%. Then `Cc1nnc([C@@H]2C[C@H]3CN(C(=O)C4CC4)C[C@H]3O2)[nH]1`, with -12.1%; and `COc1ncccc1NC(=O)N(Cc1ccccn1)C1CC1`, with 99.69%; and `Cc1cn2c(=O)c(-c3ccnc(N[C@@H]4CCOC4)n3)cnc2s1`, with 101%. Then `O=C(N1CCCC1)N1C[C@H]2CC[C@@]3(N=C(c4ccccc4)NC3=O)[C@H]2C1`, with -1.269%.

Regarding `COCCNC(=O)c1cc(C2CC2)nc2onc(C3CCNC3)c12` (stereo unspecified), the “Percent Effect” value is 98.56%. Then `CCn1nc(C)c(CCn2ccnc2-c2cc3n(n2)CCCNC3)c1C`, with -7.012%; and `O=C(NCC1CC1)c1cc2c(s1)CCN2C(=O)c1cccnc1`, with 93.16%. Then `Cc1ccc(S(=O)(=O)NC(=O)c2cccc(OCC(N)=O)c2)s1`, with -0.7122%; and `CCc1nc(C2CCCN(C(=O)c3cccc4cn[nH]c34)C2)no1` (stereo unspecified), with -7.145%. Then `COC(=O)CC1CCN(C(=O)c2ccc(-n3nnnc3C)cc2)CC1`, with 129.7%; and `CC(C)c1ncc2c(n1)CN(Cc1cccc(OCC(N)=O)c1)CC2`, with -10.24%. Consider `O=C(O)C(F)(F)F.O=C(c1cccc(Cl)c1)N1CCCC2(CCCNC2)C1` (stereo unspecified), for which the “Percent Effect” value is given as -4.426%. Then `O=C1NCCCc2[nH]c(-c3nc(C4CC4)no3)nc21`, with -6.286%; and `CNC(=O)COc1ccccc1CNC1CCc2ncnn2C1` (stereo unspecified), with -1.235%; and `Cc1cccc(C2CCCN(S(=O)(=O)c3cccnc3)C2)n1` (stereo unspecified), with 131.9%. Then `CS(=O)(=O)N1CCCCCC1c1cc(-c2ccc(F)cc2)no1` (stereo unspecified), with 132.6%; and `Cc1nc2c(c(N3CCCC(OCc4ccccn4)C3)n1)CCNCC2` (stereo unspecified), with 98.85%; and `CC(C)(C)C(=O)NS(=O)(=O)c1ccc(C#N)cc1C(F)(F)F`, with -4.514%. Then `Cc1nc2cc(C3CCN(C(=O)c4ccccn4)CC3)nn2c(O)c1C`, with 104%; and `O=C(c1ccc(Cl)c(Cl)c1)N1CCCCC1C1OCCO1` (stereo unspecified), with 4.358%; and `CS(=O)(=O)NCCNc1ncnc2cccc(F)c12`, with 8.452%.

Take `CCN(CC1CCOC1)C(=O)Cn1nnn(-c2cccs2)c1=O` (stereo unspecified): the “Percent Effect” value is listed as -8.505%. Take `CC(=O)N1Cc2ccccc2C[C@H]1C(=O)N(C)CCc1ccccn1`: the “Percent Effect” value is reported as -17.28%. Then `Cc1cn2c(n1)CCC(NC(=O)c1csc(C(C)C)n1)C2` (stereo unspecified), with 134.7%; and `CC(C(=O)NCc1ccnc(N2CCCC2)c1)n1cncn1` (stereo unspecified), with -10.11%; and `Cc1cccc2cc(C(=O)N3CCC(F)(F)CC3)n(C)c12`, with 5.497%. Then `Cc1ncsc1CCN(C)Cc1cc2n(n1)CCN(Cc1ccco1)C2`, with 0.12%; and `CN(Cc1ccccc1F)C(=O)CS(=O)(=O)Cc1ccc(Cl)c(Cl)c1`, with 6.215%. On to `COc1c(CNCC(O)COc2ccc3c(c2)OCO3)c(C)nn1C` (stereo unspecified), for which the “Percent Effect” value is on record as 70.56%. Then `CCOC(=O)CCNC(=O)N1CCCC(CNC(=O)c2ccco2)C1` (stereo unspecified), with 4.582%; and `Cn1ccnc1C1CCN(S(=O)(=O)c2ccc3c(c2)OCCO3)CC1`, with -44.72%.

`CCS(=O)(=O)N1CCC2(CN(c3cc(OC)ncn3)C2)C1`: the “Percent Effect” value amounted to -9.777%.

Take `Cc1nn(C)c(C)c1CC(=O)N1CCC(Nc2cccnn2)CC1`: the “Percent Effect” value is listed as -9.502%.

With `COc1ccc(CNC(=O)NC2CCN(c3ccccc3)C2=O)cc1` (stereo unspecified), the “Percent Effect” value worked out at -1.645%. Then `O=C(Nc1ccccc1OC(F)(F)F)C1CCS(=O)(=O)C1` (stereo unspecified), with 4.045%; and `COc1cc(NC(=O)NC(C2CC2)C2CC2)ccc1N1CCOC1=O`, with -4.711%; and `O=C(O)c1cncc(Cc2cccc(F)c2)c1`, with 136.9%.

As to `CN(C)C(=O)CCNC(=O)Nc1sc2ccccc2c1Cl`, the “Percent Effect” value is given as -12.49%. In the case of `CCOc1ccccc1-c1noc(CN2CCN(CCOC)CC2)n1`, the “Percent Effect” value is given as 9.475%. Then `CC(c1ccccn1)N(C)Cc1cccc(C(=O)Nc2nccn2C)c1` (stereo unspecified), with 66.38%; and `Cc1cc2c(cc1C)OC1(C=C2)CCN(CC(=O)N2CCOCC2)CC1`, with 107.9%; and `Cc1ccc(C(=O)N(C)Cc2ccc(Br)s2)c(=O)[nH]1`, with 139.4%.

For the compound `O=C(OCc1ccccc1)N1CC[C@H]2CC(CO)O[C@@H]2C1` (stereo partly specified), the “Percent Effect” value is -8.669%. Then `O=C(CN1CCCC1Cn1cncn1)NCCc1c(F)cccc1F` (stereo unspecified), with -7.499%; and `O=C(O)C(F)(F)F.O=C(c1ccno1)N1CCO[C@@H]2CC(COCc3ccccn3)C[C@H]21` (stereo partly specified), with 99.5%.

Take `C=C(C)COc1cccc(CNCc2nc3ccccc3c(=O)[nH]2)c1`: the “Percent Effect” value is given as -21.19%.

As for `c1ccc2nc(N3CCCC(Cn4cncn4)C3)cnc2c1` (stereo unspecified), the “Percent Effect” value is 3.637%. Then `CC(=O)NCC(=O)N1Cc2cc(C#N)ccc2C1c1cnco1` (stereo unspecified), with -4.617%; and `O=C([C@H]1COC[C@H]2CN(CC3CC3)C[C@H]21)N1CCOCC1`, with 21.74%; and `Cc1nnc(C(C)N(C)Cc2c(C)nn(-c3ccccc3C)c2C)o1` (stereo unspecified), with -9.364%.

For the compound `CCn1cc(CN2CCCN(C(=O)CCc3ccccc3)CC2)cn1`, the “Percent Effect” value stood at 96.36%. Then `Cc1noc(C)c1CNC(=O)C(C)Oc1ccccc1F` (stereo unspecified), with -0.2471%; and `CCc1cc(N2CCC(NC3CCOCC3)CC2)nc(N(C)C)n1`, with -0.7364%; and `O=C(CCS(=O)(=O)c1ccccc1)NCCCn1cccn1`, with 91.43%. Then `O=C(c1cc(-c2ccco2)nc2c(Cl)cccc12)N1C[C@H]2CNC[C@H]2C1`, with 10.23%. In the case of `Cc1nc(N)cc(C2CCN2CCOc2ccccc2)n1` (stereo unspecified), the “Percent Effect” value came to 153.2%. Then `O=C(CCN1C(=O)CCC1=O)Nc1ccc(OCC(F)(F)F)nc1`, with -54.38%; and `Cc1n[nH]c(C)c1S(=O)(=O)N1CCC(Oc2cnccn2)CC1`, with 120.8%. Then `Cc1cccc(-c2nc(C)nn2CN2CCC3(CC2)OCCO3)c1`, with 0.3778%; and `Cc1nc(CN(C)C2CCCN(c3cccnn3)C2)no1` (stereo unspecified), with -8.023%; and `CCOC1CC2(CCN(c3cnccn3)CC2)c2ccccc21` (stereo unspecified), with 15.96%. Then `CC(=O)N1CCN(C(=O)c2cnc(OC(C)C)c(Cl)c2)CC1`, with -40.95%; and `CCCOCCNc1nc2c(s1)c(C)nn2C`, with -0.9549%; and `Cc1noc(CCCC(=O)Nc2ncccc2Br)n1`, with -19.61%. Turning to `O=C(N[C@@H]1CCNC[C@H]1O)c1ccc(-c2ccc(F)cc2)cc1`, the “Percent Effect” value is 15.94%. Regarding `CCOCCCn1c(NC(=O)c2cnn(C)c2)nc2ccccc21`, the “Percent Effect” value is -0.9199%. Then `COC(=O)c1ccc(N2CCN(C(=O)CC(F)(F)F)C(C)C2)cc1` (stereo unspecified), with -6.136%; and `Cc1ccnc(C2(C)CCCN2S(=O)(=O)c2cccnc2)n1` (stereo unspecified), with 132.4%; and `Cc1cc2occ(CC(=O)N3CCC(O)(CN(C)C)C3)c2cc1Cl` (stereo unspecified), with -55.74%. Then `Cc1cc(C)nc(N2CC[C@@]3(O)CCN(S(=O)(=O)N(C)C)C[C@H]3C2)n1`, with -0.4533%; and `CN1CCOC(CNCc2cccc(OCc3ccccn3)c2)C1` (stereo unspecified), with -19.83%. Then `CC(=O)N1C[C@@H](c2ccsc2)[C@@H]2CN(Cc3ccccc3)CC[C@@H]21`, with 3.604%; and `Cn1cnc2c1C(COCC1CC1)CN(c1ncccn1)C2.O=C(O)C(F)(F)F.O=C(O)C(F)(F)F` (stereo unspecified), with 100.9%. Turning to `CCN1CCCCC1C(=O)N1CCC(OC2CCCC2)CC1` (stereo unspecified), the “Percent Effect” value came out at 102.5%.

In the case of `CN(C)C1CCN(C(=O)CCc2cc(Br)cs2)CC1`, the “Percent Effect” value is 1.097%.

As for `Cc1noc(CS(=O)(=O)C/C=C/c2ccccc2)n1`, the “Percent Effect” value is on record as -7.047%. Then `Cc1ccc(CN2CC[C@H]3C[C@H](C(=O)N4CCCO4)O[C@@H]3C2)o1.O=C(O)C(F)(F)F`, with -11.63%.

Regarding `CCN(C)S(=O)(=O)N1C[C@@H]2CC[C@H](C1)N(Cc1cscn1)C2=O`, the “Percent Effect” value was -57.82%.

Take `O=C(C1CCOC1)N1CCc2ncnc(NC3CCC3)c2CC1` (stereo unspecified): the “Percent Effect” value was -0.188%. Then `CSc1ccc(C(CC(=O)O)NC(=O)c2cc(C)on2)cc1` (stereo unspecified), with 6.189%; and `COCCN1CC(O)CN(C(=O)c2ccc(SC)cc2)CC1=O` (stereo unspecified), with 110.7%.

As for `CN(Cc1ccco1)C[C@H]1OC[C@@H]2CCN(Cc3ccccn3)C[C@@H]21.O=C(O)C(F)(F)F.O=C(O)C(F)(F)F.O=C(O)C(F)(F)F`, the “Percent Effect” value is listed as 0.7755%. As for `Cc1nnc2n1CCN(C(=O)c1ccn(-c3cccc(F)c3)n1)C2`, the “Percent Effect” value is given as 108.9%. For `Cn1ccnc1CN1CC[C@@H]2[C@@H](CCC(=O)N2CCc2c[nH]cn2)C1`, the “Percent Effect” value stood at 16.03%. Then `COc1ccccc1CC(=O)NS(=O)(=O)c1ccc(NC(C)=O)cc1`, with 120.5%; and `COc1ccnc(N2CCN(C(=O)c3cnn(C)c3C3CC3)CC2)n1`, with 4.417%. Then `CCCN1CCC2(C1)c1ccccc1S(=O)(=O)N2Cc1ccc(F)cc1` (stereo unspecified), with 8.528%; and `Cc1noc(C)c1CN(C)C(=O)C1(N)CCCCC1`, with -29.06%; and `Cc1csc(C2(NC(=O)NCCN3CCOCC3)CCC2)n1`, with -15.32%. Then `O=C(Nc1c(N2CCCC2)cccc1N1CCCC1)c1cnsn1`, with -3.532%.

On to `O=C(O)C(F)(F)F.O=C([C@H]1C[C@H]2OCC[C@H]2N(Cc2ccco2)C1)N1CCCO1`, for which the “Percent Effect” value was 11.53%. On to `CC(CNC(=O)c1ccc(=O)[nH]n1)N1CCc2ccccc21` (stereo unspecified), for which the “Percent Effect” value was found to be 114.6%. Then `Cc1ncccc1OC1(C(=O)NCCC2CCCN2C)CCNCC1` (stereo unspecified), with 17.07%; and `Cc1nn(C)c(Cl)c1C1CCCN1C(=O)c1csnn1` (stereo unspecified), with 106%. Then `CC(C)c1nc(C2CCCN(C(=O)CCc3cscn3)C2)no1` (stereo unspecified), with 114.7%; and `CC(=O)Nc1nc(C(=O)Nc2ccc(F)cc2)cs1`, with -0.1776%.

`C[C@@H]1CN(C2CCN(Cc3nn(C)c4cccc(Cl)c34)CC2)C[C@H](C)O1`: the “Percent Effect” value is reported as 24.58%.

Consider `Cc1csc(NC(=O)CN2CCc3nn(C)c(=O)cc3C2)n1`, for which the “Percent Effect” value is listed as -32.21%. Then `O=C(O)C(F)(F)F.O=C(O)C(F)(F)F.O=C(c1ccc[nH]1)N1CCc2c(COCc3ccncc3)cncc2C1`, with -6.376%; and `Cc1nnc(N(CCC#N)CCC#N)s1`, with 120.1%. Then `CCc1nnc(N2C[C@@H](NC(C)=O)[C@H](c3ccc(C)o3)C2)s1`, with 0.4936%. Then `CC(C)(C)c1ncc2c(n1)CN(C(=O)c1ccc(-n3cnnn3)cc1)C2`, with -15.52%. In the case of `O=c1[nH]nc2nc(N3CCCC3)ccn12`, the “Percent Effect” value is on record as -11.65%. Then `Cc1ccc(C(=O)N2CCSCC2)cc1N1CCNC1=O`, with -1.525%.
